According to PubChem BioAssay (NCATS):
Inconclusive results are not listed. Activity calls are given as the source filed them. Calls follow the shape of the dose curve; as a rule, active = well fitted cell-killing curve with a large enough effect; inconclusive = small, poorly fitted or top-dose-only effect, or effect the other way; inactive = no such curve, though single readings can be large or run the other way.

Experiment: Viability qHTS for spleen associated tyrosine kinase inhibitor (SYKi) drug resistant MV4-11 cells (AID 1963824); also: nearly all actives have a fitted effect of over 35% in size
Conditions: SYKi-resistant MV4-11 viability, CellTiter-Glo, 72 h; series mostly up to 45 µM
Outline: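 SYK inhibitor-resistant MV4-11 AML cells, 500 per well, added to predispensed compounds and incubated 72 hr at 37 C, 5% CO2. Viability measured by CellTiter-Glo luminescence after 10 min at room temperature.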
Potency is read from the fitted curve at half-maximal effect.

Q: For `COc1ccc([C@@]2(O)c3c(ccc(CC=C(C)C)c3O)NC(=O)[C@@H]2OC)cc1`, which Potency is on record?
A: 14.3 µM (active)

Q: With `NS(=O)(=O)Nc1ncnc(OCCOc2ncc(Br)cn2)c1-c1ccc(Br)cc1` as the compound, how does the Potency read?
A: 14.6 µM (active)

Q: Which Potency does the source give for `C=C1C(OC2OCC(O)C(O)C2O)CC2C(C)(C)C(O)CCC2(C)C1CC/C(C)=C\CO` (centres undefined) here?
A: 7.09 µM (active)

Q: With `Cc1nc2ccccc2n1Cc1ccc(Cl)cc1` as the compound, how does the Potency read?
A: 0.422 µM (active)

Q: With `CC(=O)N[C@H](Cc1c[nH]c2ccccc12)C(=O)OCc1cc(C(F)(F)F)cc(C(F)(F)F)c1` as the compound, how does the Potency read?
A: 23.1 µM (active)

Q: For `COC(=O)CC(O)CC(O)/C=C/c1c(C)ccc2c1C(OC(C)=O)CC(C)C2` (centres undefined), which Potency is on record?
A: 1.8 µM (active)

Q: Which Potency does the source give for `CN1CCCN(C(=O)c2cccc(-c3ccc(/C=C4\C(=O)Nc5ccc(Cl)cc54)o3)c2)CC1` here?
A: 0.461 µM (active)

Q: Which Potency does the source give for `C=CC(C)(O)C(O)CC1C(C)(O)C(O)C(O)C2C(C)(C)CCCC21C` (centres undefined) here?
A: inactive

Q: Which Potency does the source give for `O=C(CCO[C@@H]1O[C@H](CO)[C@@H](O)[C@H](O)[C@H]1O)c1ccc(O)cc1` here?
A: inactive

Q: Which Potency does the source give for `Nc1nc2c(c(=O)[nH]1)N1CN(c3ccc(C(=O)N[C@@H](CCC(=O)O)C(=O)O)cc3)CC1CN2` (some centres undefined) here?
A: 0.833 µM (active)

Q: For `CC(=O)OC1CC(=O)C2(C)C3CC4=C(OC(C)CC4=O)OC3(C)CCC2C1(C)C` (centres undefined), which Potency is on record?
A: inactive

Q: With `O=C(/C=C/c1cccnc1)c1ccncc1` as the compound, how does the Potency read?
A: 6.51 µM (active)

Q: With `O=C(C1OC1/C=C/c1ccc2c(c1)OCO2)N1CCCCC1` (centres undefined) as the compound, how does the Potency read?
A: inactive

Q: With `COC1CC(O[C@H]2CC[C@]3(C)C4CC[C@]5(C)C(C6=CC(=O)OC6)=CCC56OC46CC[C@@H]3C2)OC(C)C1O[C@@H]1O[C@H](CO[C@@H]2O[C@H](CO)[C@@H](O)[C@H](O)[C@H]2O)[C@@H](O)[C@H](O)[C@H]1O` (some centres undefined) as the compound, how does the Potency read?
A: 1.38 µM (active)
